# Results published in ChEMBL document CHEMBL4513216, “Probing the Open Global Health Chemical Diversity Library for Multistage-Active Starting Points for Next-Generation Antimalarials” (ACS Infect Dis, 2020).
# Hit rate of the full screen: of about 69,000 compounds, about 8,600 (12%) showed an effect of 50% or more. The sample as a whole holds a higher share of strong results than the screen did.
# System: Plasmodium berghei
# Experiment: Screen against P. berghei liver stage (PbLuc), transformed with Luciferase, at 10uM
# Assay type: functional, HepG2
# Conditions: tested at 10 uM
row,SMILES,INHIBITION
1,CC(C)NC(=O)c1nnn(-c2cccc(C(F)(F)F)c2)c1C1CC1,58.5%
2,COCc1cnc2n1CCN(Cc1cccnc1)C2C (stereo not given),-0.182%
3,COCCCC(=O)NC1(c2cccc(Br)c2)CC1,32.5%
4,CC(C)(C)c1ccc(C2(C(=O)NCCS(C)(=O)=O)CC2)cc1,62.3%
5,CN(CCc1ccccc1)Cc1cc(C(=O)N2CCSCC2)no1,40.5%
6,Cc1nc(COCC2CN(C(N)=O)Cc3nccn3C2)cs1 (stereo not given),40.5%
7,CC(C)c1ccc(S(=O)(=O)N2CCCC3(CCCN3S(C)(=O)=O)C2)cc1 (stereo not given),-3.33%
8,Cc1cc(CN2C[C@@H]3COC[C@@H](C(=O)N4CCCCO4)[C@@H]3C2)oc1C,33.4%
9,NS(=O)(=O)c1cc(C(=O)N2CCCC(n3ccnc3)C2)cs1 (stereo not given),29.4%
10,COCC1CC2(CCN(C(=O)c3occc3C)CC2)CN1C(C)C (stereo not given),18.4%
11,Cc1c[nH]c(CN2CCOC(c3ccc(F)cc3)C2)c(C)c1=O (stereo not given),-3.96%
12,O=C(NCC1CCOCC1)[C@H]1C[C@@H]2CCN(Cc3ccncc3)C[C@@H]2O1,10%
13,CNC(=O)Cc1ccc(NC(=O)NCc2nc(C)sc2C)cc1,52.2%
14,CC(NC(=O)NC1CCN(Cc2ccncc2)CC1)c1cccc(F)c1 (stereo not given),13%
15,c1cnn(CCNCc2nnc(C3CC3)o2)c1,53.5%
16,OC1CCN(CCCNc2nccc(C3CCCC3)n2)CC1,31.4%
17,CNC(=O)c1nc2c(s1)CCN(C(=O)c1cccc(OC)c1)CC2,-78%
18,C[C@@H]1CN(c2ccc(C#N)cn2)CC[C@@]1(O)C1CCOCC1,24.76%
19,O=C1CC2(CCN(CCO)CC2)CN1Cc1cc(F)cc(F)c1,60.1%
20,CSCc1noc(CNC(=O)[C@H]2CNC[C@@H](C(=O)N3CCCC3)C2)n1,38.5%
21,Cc1ccc(N2CCCC(NCc3ccc4c(c3)CCO4)C2)nn1 (stereo not given),7.12%
22,CN(CC(=O)N1CCCCC1Cn1cccn1)C1CC1 (stereo not given),-79.3%

row,SMILES,INHIBITION
1,Cc1n[nH]c(C)c1CCNC(=O)C1CCCN(Cc2ccco2)C1 (stereo not given),-4.96%
2,Cc1cccc(N2CC[C@@H]3CN(C(=O)c4ccco4)CCO[C@@H]3C2)n1,49.5%
3,Cc1cc(C)nc(N2Cc3cnn(Cc4ccc(F)cc4)c3C2)n1,22.4%
4,CN1CCCn2c(nc(CNC(=O)c3nccn3C)cc2=O)C1,13.7%
5,COc1cccc(-c2cccc(N3CCC(N[C@@H]4CCOC4)CC3)c2)c1,53.7%
6,O=C(NCCN1CCCCCC1=O)Nc1cccnc1-n1cccn1,-15.4%
7,COCC(=O)NCC[C@H]1CC(C)(C)Oc2ccc(OC)cc21,1.11%
8,CCOC(=O)N(C)C1CCN(Cc2cnc3ccccn23)CC1,8.12%
9,Cc1csc(C2CCCCN2C(=O)c2cc(Cl)c[nH]2)n1 (stereo not given),-19.4%
10,CCn1nc(CC(C)C)cc1C(=O)N1CC(c2ccncc2)C1,57.4%
11,CC(C)N1CCC2(CCCN(c3nccc(C(F)(F)F)n3)C2)CC1,-12.2%
12,Cc1cc(C)c(S(=O)(=O)Nc2ccccc2CC(F)(F)F)cc1C(=O)O,15.9%
13,Cc1nc[nH]c1-c1nccn1-c1cccc(CN2CCCC2)c1,53%
14,Cc1cc(C)nc(N2CCOC(C)(C(=O)N(C)C)C2)n1 (stereo not given),-11.4%
15,COCCNS(=O)(=O)c1ccc(CNc2ncccc2C#N)cc1,48.4%
16,CC(=O)c1cccc(NC(=O)N(CC(F)F)C2CC2)c1,61.1%
17,CN(C)CCOCc1cncc2c1CCN(Cc1ccccn1)C2,-8.51%
18,COCCNC(=O)c1ccc2c(=O)n3c(nc2c1)CCCCCC3,55.4%
19,CC1c2ncc(CNC(=O)C3CC3)n2CCN1Cc1ccccn1 (stereo not given),-88.3%
20,CC(C)NC(=O)C1CN(C(=O)Nc2cccc(F)c2)CC12CCOCC2 (stereo not given),17.1%
21,COCC(c1cccc(C(F)(F)F)c1)N(C)C(=O)c1cc(C)no1 (stereo not given),-16.4%
22,COc1cccc(CN2CC[C@H]3[C@@H](C2)[C@H](c2ccsc2)CN3C(C)=O)c1,61.9%

row,SMILES,INHIBITION
1,O[C@@H]1CN(Cc2ccc(F)cc2)CC[C@H]1NCc1ccccn1,28.55%
2,CCN1CC(C(=O)N2CCc3cc(C(N)=O)n(C)c3C2)CC1=O (stereo not given),32.2%
3,CC(NC(=O)c1cccc[n+]1[O-])c1ccc2c(c1)CCC(=O)N2 (stereo not given),62.6%
4,CN(C)c1nc2c(c(=O)[nH]1)CCN(C(=O)c1cccc3nccnc13)C2,6.8%
5,OC1CCN(c2ccc(CNc3nc4ccccc4o3)cc2F)CC1,-37.7%
6,O=C1CC[C@H]2CN(Cc3ccc(Cl)s3)CC[C@H]2N1CCc1c[nH]cn1,78.5%
7,CCOC(=O)C1CC2(CCCCC2)N2CCC(=O)N12 (stereo not given),54%
8,Cc1occc1C(=O)N1CCn2c(Cn3cncn3)cnc2C1C (stereo not given),6.55%
9,O=C(c1ccco1)N1C[C@H]2CCCN(Cc3ccc(F)cc3)[C@H]2C1,29.4%
10,COCC1CN(C(=O)CS(C)(=O)=O)Cc2ncn(CC3CC3)c21 (stereo not given),50%
11,CC(C)CN(CC(F)(F)F)S(=O)(=O)c1cc(C(N)=O)n(C)c1,-36.4%
12,COc1c(Cl)cccc1NCc1csc(C)n1,-1.37%
13,Cn1cc(N2CCC3(CCN(S(=O)(=O)C4CC4)C3)C2=O)cn1 (stereo not given),15.1%
14,Cc1cc(C)c2c(OCC(=O)N(C)CC(=O)NC(C)C)nn(C)c2n1,-0.275%
15,O=C(Nc1ccncc1)N(CCO)Cc1ccsc1,-42.2%
16,CNC(=O)c1cnc(C)nc1CCNC(=O)CCc1ccccc1,-0.232%
17,CN1CCOC[C@H]1c1nc(-c2ccncc2)c[nH]1,52%
18,COc1cc(C)ccc1OCC(=O)NS(=O)(=O)c1cccnc1,-16%
19,CN(C(=O)CCC(F)(F)F)c1cccc2ncccc12,71.4%
20,O=C(c1ccc2c(c1)CCC2)N1CC[C@H](O)[C@]2(CCCO2)C1,32.3%
21,Cn1cc(CN2CCC(c3cc(COc4cccc(Cl)c4)[nH]n3)C2)cn1 (stereo not given),21.955%
22,O=C(Cc1ccccn1)N1CCc2c(O)nc(-c3cnccn3)nc2C1,52%

row,SMILES,INHIBITION
1,Cc1ccc(F)cc1S(=O)(=O)N1C[C@@H](C)[C@@](C)(O)C1,43.6%
2,O=c1c(-c2ccnc(N3CCCC[C@@H]3CO)n2)cnc2sccn12,35.2%
3,Cc1ccc(NC2CCN(C(=O)c3cc(C)sc3C)CC2)nn1,9.14%
4,CN(Cc1ccc(F)cc1)C(=O)Cn1nc(-c2ccc(F)cc2)oc1=O,1.58%
5,O=C(NCCN1CCCCC1)c1ccn(-c2ccccc2)n1,19.6%
6,COc1ccccc1C1(CNCc2cccc(C#N)c2)CCOCC1,20.9%
7,c1coc(CN2CCC3(CCOCC3COCC3CC3)CC2)c1 (stereo not given),18.6%
8,O=C([C@H]1CN(CCc2ccccc2)C[C@H]2OCC[C@@H]12)N1CCCO1,8.57%
9,COCCN1CCC(NC(=O)Nc2cccc(F)c2)C1 (stereo not given),28.9%
10,CCn1c(CC2CCN(C(=O)C3CNCCO3)CC2)nn(C)c1=O (stereo not given),47.4%
11,Cc1ccc(C(=O)Nc2c(C(=O)N(C)C)nn(C)c2C)cc1,-10.6%
12,COc1ccc(CN2CCc3ncnc(OC(C)C)c3CC2)cc1,56.7%
13,CN(Cc1ccco1)c1ccc(C(=O)NCCCc2ccccn2)cn1,58.2%
14,CCc1nc(NC2CC(=O)N(CC3CCCCC3)C2)ncc1C (stereo not given),2.97%
15,COc1ccccc1-c1nc(C(=O)N2CCOCC2)n2ccncc12,32.5%
16,COc1cc(C)ccc1OCCC(=O)N1CCCC(n2cncn2)C1 (stereo not given),-16%
17,CN(C)c1cc(C2CCCN(C(=O)Cn3cc(Cl)cn3)C2)ccn1 (stereo not given),2.71%
18,CCCS(=O)(=O)N1CCC2(CC1)CN(CC1CCOC1)c1ccccc12 (stereo not given),87.4%
19,CCN(Cc1ccoc1)C(=O)NC1CCN(CC2CCCC2)CC1,48.5%
20,Cc1nc2ccccc2nc1CN1CCOC(Cn2cccn2)C1 (stereo not given),26.5%
21,COCCO[C@H]1CCN(C(=O)c2cc(C)on2)[C@H]1Cc1ccccc1,28.2%
22,CCS(=O)(=O)c1ccc2oc([C@H]3CCN(Cc4ccccc4)C3)nc2c1,-81.2%

row,SMILES,INHIBITION
1,O=C(CCn1ccc2cc(Br)ccc21)NCc1ccc(C(=O)O)cc1,19%
2,O=C(NCCOc1ccc(Cl)cn1)Nc1cccnc1,-24.7%
3,COCC1CC2(CCN(CC3CC3)CC2)CN1Cc1csc(C)n1 (stereo not given),37.8%
4,CCCN(C(=O)c1cnc(C)cn1)c1nc2c(s1)CCc1c-2cnn1C,44.8%
5,CC(CNC(=O)c1cccc(C#N)c1)N1CCc2ccccc21 (stereo not given),-8.51%
6,c1csc(CN2CCC3(CCCN3CC3CC3)CC2)n1,33%
7,COc1cc2c(cc1C1CC(=O)NCc3nc(N(C)C)sc31)CCC2 (stereo not given),27.6%
8,CN(C)c1ccc(C(=O)N2CCC(c3cc4cnccc4[nH]3)CC2)cc1,51.75%
9,CCC(CN1CCCC1)NC(=O)Cc1c(C)[nH]c2cc(C)cc(C)c12 (stereo not given),6.32%
10,Cc1nc(COC(=O)c2cccc3c2OCCO3)no1,70.1%
11,Cc1ccc(N(C)S(=O)(=O)c2cc(C(=O)O)cs2)c(C)c1,-42.1%
12,O=C(CCn1cncn1)N1C[C@@H]2CC[C@H]1CN(Cc1cccnc1)C2,14.3%
13,CCc1nc2n(n1)CC(NCc1cnn(Cc3ccccc3)c1)CC2 (stereo not given),-2.19%
14,Cc1nn(CC(C)C)c(C)c1CC(=O)N1CCCC(NS(C)(=O)=O)C1 (stereo not given),17.1%
15,CCn1cnc(NC(=O)NCC2CCS(=O)(=O)CC2)n1,4.12%
16,Cc1ccoc1C(=O)N1CC[C@@H]2CN(C3CCOCC3)CCO[C@@H]2C1,4.98%
17,CCN(CC(=O)NC)C(=O)c1sc(Cc2ccccc2)nc1C,-16%
18,CCn1ccnc1CNc1nccc(-c2c(C)nn(C)c2C)n1,-47.8%
19,O=C(NCCN1CCC(c2cccs2)CC1)c1ccccc1C(F)(F)F,40.9%
20,CNC(=O)NCC1CCC2(CCN(C(=O)c3cccnc3)CC2)CO1 (stereo not given),41.2%
21,O=C(O)c1ccccc1-n1cnc(CN2CCc3ccccc3C2)c1,12.8%
22,O=C(Nc1cnccn1)[C@H]1CC[C@@H]2[C@@H](CCN2Cc2ccoc2)O1,8.52%
